Experiment [1] addresses Sphingosine kinase 1 (Homo sapiens) (UniProt Q9NYA1). The conditions noted are these: at 1 µM.
The target of experiment [2] is T1, Sphingosine kinase 2 (Homo sapiens) (UniProt Q9NRA0).
T1 sequence (whole entry): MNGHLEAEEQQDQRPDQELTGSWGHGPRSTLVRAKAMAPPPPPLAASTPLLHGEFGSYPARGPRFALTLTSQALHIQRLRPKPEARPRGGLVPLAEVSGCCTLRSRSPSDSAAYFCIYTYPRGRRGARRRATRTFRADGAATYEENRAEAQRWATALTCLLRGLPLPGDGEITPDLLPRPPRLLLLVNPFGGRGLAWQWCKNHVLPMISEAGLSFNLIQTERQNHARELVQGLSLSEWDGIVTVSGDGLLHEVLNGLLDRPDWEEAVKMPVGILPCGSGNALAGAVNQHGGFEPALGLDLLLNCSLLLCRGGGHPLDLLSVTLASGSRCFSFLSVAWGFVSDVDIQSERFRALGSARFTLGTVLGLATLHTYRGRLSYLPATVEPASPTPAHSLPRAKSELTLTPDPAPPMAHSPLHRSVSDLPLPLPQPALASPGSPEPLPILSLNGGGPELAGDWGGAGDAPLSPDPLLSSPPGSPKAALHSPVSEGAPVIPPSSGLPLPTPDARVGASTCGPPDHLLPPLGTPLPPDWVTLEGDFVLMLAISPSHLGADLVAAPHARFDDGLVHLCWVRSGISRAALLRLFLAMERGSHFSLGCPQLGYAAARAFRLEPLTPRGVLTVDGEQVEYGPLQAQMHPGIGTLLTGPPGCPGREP
The following applies: at 0.1 µM.

Experiment [3] deals with T1, Sphingosine kinase 2 (Homo sapiens). The following applies: at 1 µM.
Experiment [4] deals with Casein kinase II subunit alpha (Homo sapiens) (UniProt P68400). The following applies: at 0.1 µM.
The target is the same in experiment [5]. The following applies: at 1 µM.
Experiment [6] has as its target T2, Inhibitor of nuclear factor kappa-B kinase subunit alpha (Homo sapiens) (UniProt O15111).
T2 sequence (whole entry): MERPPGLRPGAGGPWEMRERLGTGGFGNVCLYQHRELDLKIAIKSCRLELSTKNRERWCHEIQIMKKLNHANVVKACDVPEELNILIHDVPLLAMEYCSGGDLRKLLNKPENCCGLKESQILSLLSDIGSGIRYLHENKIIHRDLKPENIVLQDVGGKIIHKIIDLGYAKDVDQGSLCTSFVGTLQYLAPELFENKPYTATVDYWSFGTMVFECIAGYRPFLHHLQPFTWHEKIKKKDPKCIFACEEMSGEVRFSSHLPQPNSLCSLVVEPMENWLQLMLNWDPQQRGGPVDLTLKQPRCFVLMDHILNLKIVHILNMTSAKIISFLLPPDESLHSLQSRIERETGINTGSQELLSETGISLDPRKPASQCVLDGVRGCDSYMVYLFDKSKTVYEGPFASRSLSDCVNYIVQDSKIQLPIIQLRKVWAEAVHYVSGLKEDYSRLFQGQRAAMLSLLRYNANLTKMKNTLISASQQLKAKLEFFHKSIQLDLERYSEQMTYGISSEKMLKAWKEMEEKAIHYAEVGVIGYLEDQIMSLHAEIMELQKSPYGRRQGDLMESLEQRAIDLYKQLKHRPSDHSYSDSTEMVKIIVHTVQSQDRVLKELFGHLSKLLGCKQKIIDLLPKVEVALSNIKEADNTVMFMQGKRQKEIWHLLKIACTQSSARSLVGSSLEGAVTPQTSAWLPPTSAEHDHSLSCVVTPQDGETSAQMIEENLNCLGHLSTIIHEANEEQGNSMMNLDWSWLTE
The conditions noted are these: at 0.1 µM.

Experiment [7] has as its target T2, Inhibitor of nuclear factor kappa-B kinase subunit alpha (Homo sapiens). The following applies: at 1 µM.
For experiment [8], the target named is T3, Inhibitor of nuclear factor kappa-B kinase subunit beta (Homo sapiens) (UniProt O14920).
T3 sequence (whole entry): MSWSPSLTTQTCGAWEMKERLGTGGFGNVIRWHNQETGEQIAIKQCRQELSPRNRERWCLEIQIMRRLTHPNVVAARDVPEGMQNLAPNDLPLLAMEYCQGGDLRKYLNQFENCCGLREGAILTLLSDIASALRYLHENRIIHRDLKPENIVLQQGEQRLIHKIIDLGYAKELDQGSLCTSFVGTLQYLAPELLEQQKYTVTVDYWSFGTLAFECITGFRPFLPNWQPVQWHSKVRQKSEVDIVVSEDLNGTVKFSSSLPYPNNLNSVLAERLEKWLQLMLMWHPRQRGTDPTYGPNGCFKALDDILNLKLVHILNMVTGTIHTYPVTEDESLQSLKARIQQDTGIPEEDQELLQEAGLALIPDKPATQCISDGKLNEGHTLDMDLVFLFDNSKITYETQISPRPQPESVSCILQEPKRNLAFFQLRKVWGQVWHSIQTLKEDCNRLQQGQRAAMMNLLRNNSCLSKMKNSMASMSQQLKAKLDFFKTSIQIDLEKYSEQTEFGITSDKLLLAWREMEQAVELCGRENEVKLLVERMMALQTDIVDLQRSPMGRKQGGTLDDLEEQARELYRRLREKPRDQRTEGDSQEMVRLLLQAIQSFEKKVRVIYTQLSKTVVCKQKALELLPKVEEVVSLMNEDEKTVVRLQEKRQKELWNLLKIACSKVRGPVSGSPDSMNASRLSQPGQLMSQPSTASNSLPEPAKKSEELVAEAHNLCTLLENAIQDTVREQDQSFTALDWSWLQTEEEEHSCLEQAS
The conditions noted are these: at 0.1 µM.

Experiment [9] has as its target T3, Inhibitor of nuclear factor kappa-B kinase subunit beta (Homo sapiens). The conditions noted are these: at 1 µM.
Experiment [10] has as its target T4, Inhibitor of nuclear factor kappa-B kinase subunit epsilon (Homo sapiens) (UniProt Q14164).
T4 sequence (whole entry): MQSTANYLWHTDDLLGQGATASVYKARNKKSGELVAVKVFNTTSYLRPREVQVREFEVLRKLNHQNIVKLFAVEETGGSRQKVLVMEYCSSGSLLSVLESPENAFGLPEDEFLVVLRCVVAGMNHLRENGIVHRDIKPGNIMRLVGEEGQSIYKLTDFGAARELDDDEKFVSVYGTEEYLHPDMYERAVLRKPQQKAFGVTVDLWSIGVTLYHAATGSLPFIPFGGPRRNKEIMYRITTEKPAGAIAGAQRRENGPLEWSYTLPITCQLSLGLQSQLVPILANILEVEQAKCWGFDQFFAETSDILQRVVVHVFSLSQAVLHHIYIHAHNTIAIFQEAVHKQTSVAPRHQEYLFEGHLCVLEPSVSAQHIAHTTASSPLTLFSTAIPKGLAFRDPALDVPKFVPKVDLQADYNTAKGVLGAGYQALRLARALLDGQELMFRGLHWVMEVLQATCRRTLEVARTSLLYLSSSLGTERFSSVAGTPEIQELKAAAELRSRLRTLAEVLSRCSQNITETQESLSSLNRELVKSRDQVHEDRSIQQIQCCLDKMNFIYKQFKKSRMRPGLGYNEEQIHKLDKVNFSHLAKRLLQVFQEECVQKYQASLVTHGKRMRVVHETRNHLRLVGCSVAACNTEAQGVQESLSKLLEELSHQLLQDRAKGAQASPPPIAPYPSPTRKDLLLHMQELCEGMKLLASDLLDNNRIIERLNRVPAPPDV
The following applies: at 0.1 µM.

The target in experiment [11] is T4, Inhibitor of nuclear factor kappa-B kinase subunit epsilon (Homo sapiens). The following applies: at 1 µM.
Experiment [12] has as its target T5, Serine/threonine-protein kinase Nek1 (Homo sapiens) (UniProt Q96PY6).
T5 sequence (whole entry): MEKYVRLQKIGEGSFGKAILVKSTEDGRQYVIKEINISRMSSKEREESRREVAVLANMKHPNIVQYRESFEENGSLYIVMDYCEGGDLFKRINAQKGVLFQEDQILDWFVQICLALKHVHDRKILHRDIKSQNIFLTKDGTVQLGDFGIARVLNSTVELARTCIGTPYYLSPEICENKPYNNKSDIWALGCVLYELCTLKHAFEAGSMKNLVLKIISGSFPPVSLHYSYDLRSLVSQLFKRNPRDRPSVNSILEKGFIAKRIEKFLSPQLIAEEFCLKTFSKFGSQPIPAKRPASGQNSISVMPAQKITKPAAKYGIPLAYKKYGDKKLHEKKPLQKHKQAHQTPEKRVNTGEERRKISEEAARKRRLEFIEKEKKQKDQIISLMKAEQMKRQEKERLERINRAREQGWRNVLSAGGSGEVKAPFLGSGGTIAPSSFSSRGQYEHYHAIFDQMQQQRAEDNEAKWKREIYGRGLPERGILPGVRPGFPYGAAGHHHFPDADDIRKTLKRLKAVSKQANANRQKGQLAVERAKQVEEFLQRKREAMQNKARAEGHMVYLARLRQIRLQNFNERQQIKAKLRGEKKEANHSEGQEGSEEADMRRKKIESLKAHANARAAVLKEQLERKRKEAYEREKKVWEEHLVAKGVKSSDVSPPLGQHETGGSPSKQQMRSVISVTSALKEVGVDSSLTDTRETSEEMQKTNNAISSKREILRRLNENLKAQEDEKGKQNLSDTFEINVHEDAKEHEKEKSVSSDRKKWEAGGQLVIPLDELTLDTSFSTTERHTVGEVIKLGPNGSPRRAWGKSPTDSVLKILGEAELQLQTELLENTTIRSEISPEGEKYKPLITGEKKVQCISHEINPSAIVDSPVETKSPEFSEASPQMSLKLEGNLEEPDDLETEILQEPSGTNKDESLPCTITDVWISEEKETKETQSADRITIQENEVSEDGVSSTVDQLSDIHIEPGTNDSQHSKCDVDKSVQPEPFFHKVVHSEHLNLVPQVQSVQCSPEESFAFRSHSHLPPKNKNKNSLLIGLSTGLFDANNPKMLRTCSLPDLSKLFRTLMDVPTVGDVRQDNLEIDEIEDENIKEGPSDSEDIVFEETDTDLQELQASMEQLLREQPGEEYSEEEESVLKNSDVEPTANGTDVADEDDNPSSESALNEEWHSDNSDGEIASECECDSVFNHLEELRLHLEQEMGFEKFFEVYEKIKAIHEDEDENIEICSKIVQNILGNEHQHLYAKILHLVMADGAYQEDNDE
The following applies: at 0.1 µM.

Experiment [13] addresses T5, Serine/threonine-protein kinase Nek1 (Homo sapiens). The conditions noted are these: at 1 µM.
For experiment [14], the target named is T6, Serine/threonine-protein kinase Nek2 (Homo sapiens) (UniProt P51955).
T6 sequence (whole entry): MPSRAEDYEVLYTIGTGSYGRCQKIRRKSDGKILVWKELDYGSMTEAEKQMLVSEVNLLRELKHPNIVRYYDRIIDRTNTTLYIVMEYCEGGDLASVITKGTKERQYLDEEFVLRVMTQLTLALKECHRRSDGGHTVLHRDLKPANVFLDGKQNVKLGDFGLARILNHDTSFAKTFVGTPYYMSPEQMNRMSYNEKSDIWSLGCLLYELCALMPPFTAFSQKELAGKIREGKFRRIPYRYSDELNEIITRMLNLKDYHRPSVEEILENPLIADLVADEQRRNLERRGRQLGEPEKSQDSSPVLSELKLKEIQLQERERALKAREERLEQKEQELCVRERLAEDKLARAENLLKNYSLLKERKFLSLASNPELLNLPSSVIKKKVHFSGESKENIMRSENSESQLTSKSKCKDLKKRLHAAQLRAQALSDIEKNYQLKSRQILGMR
The following applies: at 0.1 µM.

Experiment [15] has as its target T6, Serine/threonine-protein kinase Nek2 (Homo sapiens). The conditions noted are these: at 1 µM.
Experiment [16] addresses Serine/threonine-protein kinase Nek6 (Homo sapiens) (UniProt Q9HC98). The conditions noted are these: at 0.1 µM.
Experiment [17] has the same target. The following applies: at 1 µM.
Experiment [18] deals with Serine/threonine-protein kinase Nek7 (Homo sapiens) (UniProt Q8TDX7). The following applies: at 0.1 µM.
Experiment [19] has the same target. The conditions noted are these: at 1 µM.
Experiment [20] concerns the target T7, Serine/threonine-protein kinase Nek9 (Homo sapiens) (UniProt Q8TD19).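 Further: reported value is the mean percent inhibition of NEK9.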
T7 sequence (whole entry): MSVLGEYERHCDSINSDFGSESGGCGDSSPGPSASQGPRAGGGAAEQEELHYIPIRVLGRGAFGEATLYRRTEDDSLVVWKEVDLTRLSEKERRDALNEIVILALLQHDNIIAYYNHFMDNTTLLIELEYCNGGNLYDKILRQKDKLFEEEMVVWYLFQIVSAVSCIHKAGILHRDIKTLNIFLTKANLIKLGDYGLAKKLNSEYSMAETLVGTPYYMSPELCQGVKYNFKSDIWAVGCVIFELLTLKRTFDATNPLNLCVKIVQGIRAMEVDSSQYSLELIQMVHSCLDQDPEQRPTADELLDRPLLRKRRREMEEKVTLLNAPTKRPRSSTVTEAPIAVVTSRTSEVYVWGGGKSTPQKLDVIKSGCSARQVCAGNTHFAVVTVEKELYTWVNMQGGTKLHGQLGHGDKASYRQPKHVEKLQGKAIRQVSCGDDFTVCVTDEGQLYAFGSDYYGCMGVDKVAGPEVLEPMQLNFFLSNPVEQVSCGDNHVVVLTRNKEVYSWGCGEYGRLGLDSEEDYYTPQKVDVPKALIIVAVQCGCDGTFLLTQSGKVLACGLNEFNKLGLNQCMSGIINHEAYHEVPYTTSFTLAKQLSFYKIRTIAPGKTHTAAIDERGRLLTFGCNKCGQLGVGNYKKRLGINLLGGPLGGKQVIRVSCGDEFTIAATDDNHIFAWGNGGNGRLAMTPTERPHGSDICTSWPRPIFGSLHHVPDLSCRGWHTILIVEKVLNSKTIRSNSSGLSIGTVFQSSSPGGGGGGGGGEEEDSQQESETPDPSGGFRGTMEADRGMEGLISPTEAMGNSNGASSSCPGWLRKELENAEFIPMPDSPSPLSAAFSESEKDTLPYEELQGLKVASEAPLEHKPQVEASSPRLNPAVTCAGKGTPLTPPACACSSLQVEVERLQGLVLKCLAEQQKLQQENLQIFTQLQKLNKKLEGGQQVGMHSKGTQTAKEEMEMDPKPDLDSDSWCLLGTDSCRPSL
The following applies: at 0.1 µM.

A word on the inhibition: it is the change of the read-out against control, counted positive when it falls.

Sequence of Serine/threonine-protein kinase Nek7 (Homo sapiens) (Q8TDX7 whole entry, looked up): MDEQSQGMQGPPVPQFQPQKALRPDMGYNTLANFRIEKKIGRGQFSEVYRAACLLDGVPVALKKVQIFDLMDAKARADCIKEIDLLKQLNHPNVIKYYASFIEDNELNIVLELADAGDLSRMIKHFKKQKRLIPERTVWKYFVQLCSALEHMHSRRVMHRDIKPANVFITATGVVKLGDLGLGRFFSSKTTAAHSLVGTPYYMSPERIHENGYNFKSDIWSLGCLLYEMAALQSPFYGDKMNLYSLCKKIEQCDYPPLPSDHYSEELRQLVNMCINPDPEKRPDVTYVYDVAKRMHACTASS
Sequence of Casein kinase II subunit alpha (Homo sapiens) (P68400 whole entry, looked up): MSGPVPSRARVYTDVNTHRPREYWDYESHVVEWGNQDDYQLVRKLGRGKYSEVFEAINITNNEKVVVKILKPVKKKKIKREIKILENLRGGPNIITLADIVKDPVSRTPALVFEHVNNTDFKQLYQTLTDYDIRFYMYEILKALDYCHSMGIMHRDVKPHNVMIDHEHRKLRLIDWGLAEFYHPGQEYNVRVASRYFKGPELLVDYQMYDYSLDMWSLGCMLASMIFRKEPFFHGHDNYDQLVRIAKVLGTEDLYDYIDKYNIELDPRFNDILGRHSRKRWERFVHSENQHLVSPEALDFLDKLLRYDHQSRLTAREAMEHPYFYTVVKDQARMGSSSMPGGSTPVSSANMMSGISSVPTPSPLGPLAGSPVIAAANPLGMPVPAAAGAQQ
Sequence of Serine/threonine-protein kinase Nek6 (Homo sapiens) (Q9HC98 whole entry): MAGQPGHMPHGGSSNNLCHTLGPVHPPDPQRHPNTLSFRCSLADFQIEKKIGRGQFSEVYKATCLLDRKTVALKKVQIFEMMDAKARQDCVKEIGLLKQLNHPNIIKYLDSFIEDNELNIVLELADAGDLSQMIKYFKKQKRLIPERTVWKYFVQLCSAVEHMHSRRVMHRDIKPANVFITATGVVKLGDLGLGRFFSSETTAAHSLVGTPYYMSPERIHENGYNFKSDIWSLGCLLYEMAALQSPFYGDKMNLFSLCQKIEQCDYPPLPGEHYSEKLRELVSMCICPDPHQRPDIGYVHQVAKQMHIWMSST
Sequence of Sphingosine kinase 1 (Homo sapiens) (Q9NYA1 whole entry): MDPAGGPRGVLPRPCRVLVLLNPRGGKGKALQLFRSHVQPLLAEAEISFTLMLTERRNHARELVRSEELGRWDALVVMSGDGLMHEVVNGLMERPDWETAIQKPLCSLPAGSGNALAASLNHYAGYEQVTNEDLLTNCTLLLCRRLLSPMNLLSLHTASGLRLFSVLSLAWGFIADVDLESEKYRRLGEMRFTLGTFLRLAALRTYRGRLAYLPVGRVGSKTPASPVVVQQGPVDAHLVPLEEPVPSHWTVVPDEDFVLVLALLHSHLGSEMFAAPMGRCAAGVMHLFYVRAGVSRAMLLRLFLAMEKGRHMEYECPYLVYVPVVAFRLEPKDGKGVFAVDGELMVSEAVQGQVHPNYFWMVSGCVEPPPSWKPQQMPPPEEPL

As for `Nc1nccc(-c2c(-c3ccc(F)cc3)ncn2C2CCC(O)CC2)n1` (stereo not given), the inhibition was -4.02% in [1]; 2.29% in [2]; 0.26% in experiment [3]; -0.03% in experiment [4]; 1.03% in experiment [5]; 2.77% in experiment [6]. In addition, the inhibition in experiment [7] was 5.56%; in [8] it was 0.1%; in experiment [9], -1.66%; in [10], -3.9%; in experiment [11], -2.64%; in experiment [12], -1.36%. The inhibition in [13] is 0.03%; in experiment [14], -2.37%; in [15] it was -3.67%; in experiment [16], -4.15%; in experiment [17], -1.66%; in [18] it was -2.24%. The results for the inhibition in experiment [19] and in [20] were -4.78% and 2.41%, respectively.

The values are drawn from ChEMBL document CHEMBL1961873, “Compounds: GSK PKIS; Assays: Nanosyn kinase panel” (2012).
